The values below come from PubChem BioAssay (NCI).

Test systems include T-47D breast; BT-549 breast; MDA-MB-435 melanoma; SW-620 colon; MCF7 breast; HCT-116 colon; HCC-2998 colon; KM12 colon; MDA-MB-468 breast.
Common to all, as to experiment: NCI-60 one-dose screen, 48 h (100 = growth as untreated, 0 = no growth, -100 = all killed)
Common to all, as to settings: 10 µM

The structures appear in SMILES notation. The panel holds about 83,000 compounds, 20% with a hit somewhere; the sample as a whole holds those more often.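 Interpretation: 100, growth as untreated; towards 0, rising growth inhibition; 0, no net growth; 0 to -100, cell death. Compounds scoring below 10 were considered active.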 Values without a mark were called inactive. The source made the active and inactive calls.

For the compound `CN1CCN(c2ccc(Nc3nc(NCCCNC(=O)c4ccccc4)c4sccc4n3)cc2)CC1`, the growth with T-47D breast was 54.3%; with BT-549 breast it was 138%; with MDA-MB-435 melanoma it was 64.4%; in the experiment with SW-620 colon, 60.6%; with MCF7 breast, 38.4%; in the experiment on HCT-116 colon, 30.9%. Moreover, the figures for the growth in the experiment with HCC-2998 colon, with KM12 colon and in the experiment with MDA-MB-468 breast were 83.2%, 54.4% and 68.4%, respectively.

In the case of `O=C(CNc1nc(-c2ccccc2)cs1)Nc1cccc(Cl)c1`, the growth is 7.64% (active) with T-47D breast; 25.8% in the experiment with BT-549 breast; 42.1% with MDA-MB-435 melanoma; 35.9% in the experiment with SW-620 colon; 21.8% in the experiment on MCF7 breast; 27.6% in the experiment on HCT-116 colon. Further, the growth was 33.2% with HCC-2998 colon, 23.6% with KM12 colon and 10.7% in the experiment on MDA-MB-468 breast.

With `CC(=O)Nc1ccc(-c2cn(-c3cccc(C(=O)Nc4ccc(Cl)c(C(F)(F)F)c4)c3)nn2)cn1`, the growth in the experiment on T-47D breast was 16.3%; in the experiment on BT-549 breast, -52.7% (active); in the experiment with MDA-MB-435 melanoma, -70.6% (active); with SW-620 colon, -75.5% (active); in the experiment on MCF7 breast, -48.3% (active); in the experiment with HCT-116 colon, -53.9% (active). For the same compound, the growth with HCC-2998 colon was -36.1% (active); with KM12 colon, -3.58% (active); in the experiment with MDA-MB-468 breast, -68.5% (active).

On to `COc1ccc(NC(=O)CSc2nnc(-c3ccc4nc(-c5ccc(Cl)cc5)[nH]c4c3)o2)cc1`, for which the growth was 96.7% in the experiment on T-47D breast; 29.9% in the experiment on BT-549 breast; -7.51% (active) in the experiment on MDA-MB-435 melanoma; 1.97% (active) with SW-620 colon; 17.1% in the experiment with MCF7 breast; 23.2% with HCT-116 colon. Also, the growth is 111% in the experiment with HCC-2998 colon, 60.4% with KM12 colon and 90.8% in the experiment on MDA-MB-468 breast.

With `COc1ccc(/C=C/C(=O)c2ccc(S(=O)(=O)NCCNc3nc(Nc4ccc(F)cc4)nc(N(C)C)n3)cc2)cc1`, the growth in the experiment with T-47D breast was 18.4%; with BT-549 breast, 36.2%; in the experiment with MDA-MB-435 melanoma it was 25.1%; in the experiment with SW-620 colon, 26.4%; in the experiment with MCF7 breast, -15.2% (active); in the experiment with HCT-116 colon, -67% (active). Also, the values for the growth with HCC-2998 colon, in the experiment with KM12 colon and with MDA-MB-468 breast were 59.3%, -26.1% (active) and -3.57% (active), respectively.

Turning to `CC(C)NC(=O)c1cc(-c2ccc(NC(=O)Nc3ccc(N4CCN(C)CC4)c(C(F)(F)F)c3)cc2)nc2cccnc12`, the growth in the experiment on T-47D breast is -16.6% (active); in the experiment on BT-549 breast, -95.5% (active); in the experiment with MDA-MB-435 melanoma, -96.5% (active); with SW-620 colon it was -64.6% (active); in the experiment on MCF7 breast, -75.6% (active); in the experiment with HCT-116 colon it was -90.6% (active). Further, the growth with HCC-2998 colon is -97.9% (active); in the experiment with KM12 colon, -83.6% (active); in the experiment with MDA-MB-468 breast, -90.9% (active).

For the compound `Cc1ccc(-c2nc3ccc(C(=O)N=Nc4c(O)[nH]c5ccc(Cl)cc45)cc3[nH]2)cc1`, the growth in the experiment on T-47D breast was -4.44% (active); in the experiment on BT-549 breast it was -1.74% (active); in the experiment with MDA-MB-435 melanoma, -61.5% (active); with SW-620 colon, -34% (active); in the experiment on MCF7 breast, -26.9% (active); with HCT-116 colon, 0.963% (active). In addition, the figures for the growth in the experiment on HCC-2998 colon, in the experiment with KM12 colon and in the experiment on MDA-MB-468 breast were -66.8% (active), 4.98% (active) and -75% (active), respectively.

On to `CC1(c2ccccc2)NC(=O)N(CC(=O)Nc2ccc(C(=O)/C=C/c3ccccc3)cc2)C1=O` (stereo unspecified), for which the growth is 18.3% with T-47D breast; 36% in the experiment on BT-549 breast; -23% (active) in the experiment with MDA-MB-435 melanoma; 32.4% in the experiment with SW-620 colon; -19.6% (active) in the experiment with MCF7 breast; -65% (active) with HCT-116 colon. For the same compound, the growth in the experiment with HCC-2998 colon was -15.6% (active); in the experiment on KM12 colon, -73% (active); in the experiment with MDA-MB-468 breast, -2.64% (active).

As to `O=C(c1ccc(O)cc1)C1[C@H](c2ccc(Br)cc2)[C@@H](c2ccccc2)NC12C(=O)Nc1ccc(Br)cc12` (stereo partly specified), the growth is 22.2% in the experiment with T-47D breast; 39.3% in the experiment with BT-549 breast; -25.1% (active) in the experiment on MDA-MB-435 melanoma; -28% (active) in the experiment with SW-620 colon; -18% (active) in the experiment on MCF7 breast; 8.14% (active) with HCT-116 colon. The growth was -83.9% (active) in the experiment with HCC-2998 colon, -24.7% (active) with KM12 colon and -54% (active) with MDA-MB-468 breast.

Take `CCCS(=O)(=O)c1oc(-c2ccc(F)cc2)nc1S(=O)(=O)c1ccc(F)cc1`: the growth with T-47D breast is -67.9% (active); in the experiment on BT-549 breast, -32.1% (active); in the experiment on MDA-MB-435 melanoma, -80.3% (active); in the experiment on SW-620 colon it was -77.6% (active); in the experiment with MCF7 breast, -65.7% (active); with HCT-116 colon it was 3.42% (active). Besides, the growth with HCC-2998 colon was -59.8% (active); in the experiment with KM12 colon it was 41.8%; in the experiment with MDA-MB-468 breast it was -91.4% (active).

`NS(=O)(=O)c1ccc(NC(=O)CSc2ccc(-c3ccccc3)nn2)c(Br)c1`: the growth is 37.4% in the experiment with T-47D breast; 46.3% in the experiment with BT-549 breast; 94.4% in the experiment on MDA-MB-435 melanoma; 99.5% with SW-620 colon; 79% in the experiment on MCF7 breast; 48.7% with HCT-116 colon. In addition, the growth in the experiment with HCC-2998 colon is 77.9%; with KM12 colon, 85.3%; in the experiment with MDA-MB-468 breast, 98%.

On to `CCN1CCN(c2ccc(NC(=O)Nc3ccc4c(c3F)CCN4c3ccnc(C(=O)NC)c3)cc2C(F)(F)F)CC1`, for which the growth in the experiment on T-47D breast was 105%; in the experiment on BT-549 breast, -39.7% (active); with MDA-MB-435 melanoma it was -92.7% (active); in the experiment on SW-620 colon it was -76.9% (active); in the experiment with MCF7 breast, -77.9% (active); in the experiment on HCT-116 colon, -96.5% (active). The growth was 120% in the experiment with HCC-2998 colon, -83.3% (active) in the experiment with KM12 colon and 98.9% in the experiment with MDA-MB-468 breast.

For the compound `Cc1ccc(C(=O)NCCCNc2nc(Nc3ccc(N4CCN(C)CC4)cc3)nc3ccsc23)cc1`, the growth in the experiment on T-47D breast was 4.51% (active); with BT-549 breast, 65.4%; in the experiment on MDA-MB-435 melanoma, 43.9%; with SW-620 colon it was 31.6%; in the experiment on MCF7 breast it was 16.6%; in the experiment with HCT-116 colon, 9.28% (active). The growth with HCC-2998 colon was 43.7%; in the experiment on KM12 colon, 37.2%; in the experiment with MDA-MB-468 breast, 45.4%.

On to `O=c1cc(-c2ccccc2)oc2cc(OCCCCNCc3ccccc3)cc(O)c12`, for which the growth in the experiment with T-47D breast is -70.7% (active); in the experiment on BT-549 breast it was 78.5%; in the experiment on MDA-MB-435 melanoma, -31.5% (active); with SW-620 colon, -39.1% (active); in the experiment on MCF7 breast it was -64.1% (active); in the experiment with HCT-116 colon, -73.7% (active). Further, the growth was -96.7% (active) in the experiment on HCC-2998 colon, 23.8% with KM12 colon and -28.2% (active) in the experiment with MDA-MB-468 breast.
